Compound activity as filed in PubChem BioAssay.
HT1080 IDH1KD tx = kills HT-1080 cells with IDH1 knockdown; HT-1080 IDH1 knockdown viability, ATP luminescence, 48 h; Potency, µM (titrated, usually from 46.1 µM), inactives show at the highest dose activity, negative = toxicity, actives largely listed as cytotoxic; 2% of 360,000 active;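 further: 0% = DMSO wells and -100% = cell-free medium wells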
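Viability of IDH1-knockdown HT-1080 fibrosarcoma cells was assessed by CellTiter-Glo after 48 h at 37 °C with titrated compound; concentration-effect curves were classified by fit quality and response size.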
KB-V1 cytotox = kills drug-selected multidrug resistant KB-V1 cells | KB-V1 MDR cells viability, CellTiter-Glo, 72 h | 3.4% of 400,000 active | AID 1347076 | Potency, µM (top dose mostly 46.1 µM), most hits filed as cytotoxic; further: nearly all actives have a fitted effect of over 60% in size
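Cytotoxicity via CellTiter-Glo luminescence after 72 h compound exposure at 37 degrees C. Cells: drug-selected KB-V1 line, DMEM phenol-red free plus 10% FBS. Compounds tested at multiple concentrations; normalized data fitted to concentration-effect curves.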
KB-3-1 cytotox = kills parental KB-3-1 adenocarcinoma cells. KB-3-1 viability, CellTiter-Glo ATP luminescence, 72 h. Potency, µM (titrated, usually from 46.1 µM), actives largely listed as cytotoxic. 1.4% of 400,000 active. AID 1347075; further: nearly all actives have a fitted effect of over 60% in size
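KB-3-1 cells, DMEM (no phenol red) + 10% FBS; compound by pin transfer, 72 h, 37 °C. Readout: CellTiter-Glo luminescence after 10 min. Data normalized, curve-fitted.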
TDP1 cell noCPT = qHTS for Inhibitors of human tyrosyl-DNA phosphodiesterase 1 (TDP1): qHTS in cells in absence of CPT | DT40 Tdp1-/- hTDP1 cells, no CPT, ATP luminescence, 48 h | Potency, µM (highest dose often 46.2 µM), for inactives: top-dose activity change, negative = growth inhibition, usual class: inhibitors | 15% of 420,000 active | AID 686978, 2013; further: nearly all actives have a fitted effect of over 55% in size
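Growth kinetics read by CellTiter-Glo luminescence after ≥48 hr at 37 °C. Cells: DT40 Tdp1-/- stably carrying human TDP1, 400 per well, compound exposure in the absence of CPT (DMSO vehicle).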
DT40 TDP1 CPT = growth inhibition of DT40 Tdp1-/-;hTDP1 cells with camptothecin (screen for TDP1 inhibitors) | chicken DT40 Tdp1-/-;hTDP1 cells + 20 nM CPT, ATP luminescence, 48 h | Potency, µM (highest dose often 46.2 µM), without a hit: top-dose activity change, negative = growth inhibition, usual class: inhibitors | 12% of 420,000 active | AID 686979; further: nearly all actives have a fitted effect of over 55% in size
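Cell growth measured by CellTiter-Glo luminescence after a minimum 48 h, 37 C compound exposure with 20 nM CPT in Tdp1-knockout DT40 cells stably expressing hTDP1, seeded 400/well; qHTS titration format.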
HT1080-NT tox = kills 2HG-producing HT-1080-NT fibrosarcoma cells; Potency, µM (doses to about 46.1 µM), without a hit: at the top dose activity, negative = less viability, hits mostly cytotoxic; 1.6% of 360,000 active; AID 686970; HT-1080-NT fibrosarcoma viability, CellTiter-Glo ATP luminescence, 48 h;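 further: NT is the 2HG producing partner of a matched IDH1 knockdown line; 0% = DMSO-treated cells and -100% = media-only wells without cells; nearly all actives have a fitted effect of over 55% in size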
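Fibrosarcoma NT cells, 750 per well in 5% FBS RPMI, were exposed to compound for 48 hours. Viability: CellTiter-Glo luminescence.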
* = called active by the depositor; i = inactive; ? = inconclusive; . = no result given; ! = repeats disagree; [ ] = another dose, or the depositor's remark. Sampled rows, rich in hits. Any-hit rate of the full collection: about 19%. The call rests on the fitted dose curve; in most records, active means well fitted curve in the direction sought with a large enough effect; inconclusive means small, poorly fitted or top-dose-only effect, or another doubt; inactive means no such curve, though single readings can be large; an effect the other way counts as inactive or inconclusive. Unless noted, on the % scale 0 is the no-effect control and ±100 the full control effect; potency means the concentration at half of the fitted maximal effect.

SMILES	HT1080 IDH1KD tx	KB-V1 cytotox	KB-3-1 cytotox	TDP1 cell noCPT	DT40 TDP1 CPT	HT1080-NT tox
O=c1[nH]c(=O)c2nnc(N/N=C\c3ccc(O)cc3)nc2[nH]1	10%	i	i	-16%	20%	11%
COC(=O)[C@@]1(Sc2ccc(C)cc2)CC(=O)N[C@@H]1c1ccccc1	3%	i	i	-23%	6%	14%
CC(=O)N1c2c(cc(Br)cc2S(=O)(=O)N2CCN(c3ccccc3)CC2)CC1C (stereo not drawn)	.	i	i	16µM*	23µM*	.
COn1c(=S)[nH]c2ccccc2c1=O	-3%	i	i	-2%	-5%	0%
O=C(NCc1cccnc1)C(=O)NC1CCCCC1	10%	i	i	15%	5%	11%
CCCCCCC(=O)N1CCC(c2nc3c(nnn3Cc3ccccc3Cl)c(=O)[nH]2)CC1	11µM*	i	i	?	18µM*	13µM*
Cc1ccc(N=C2C(=O)Nc3ccccc32)c(C)c1	-1%	i	i	-4%	4%	-6%
Cc1ccc(S(=O)(=O)N2C[C@H]3N(C(=O)OC(C)C)N(C(=O)OC(C)C)C[C@H](OC(=O)NCc4ccccc4)[C@@]3(O)C2)cc1	-1%	i	i	21µM*	21µM*	-2%
CCC(=O)Nc1cc(ON=C(C)C)cc([N+](=O)[O-])c1	8%	i	i	-2%	11%	-1%
c1ccc(NNC2=NCCCCC2)cc1	4.1µM*	i	?	-41%	-17%	?
O=S1(=O)N=C(Oc2ccc(C(F)(F)F)cc2)c2ccccc21	.	i	?	.	.	.
CCCn1nc(C(=O)NCC2COc3ccccc3O2)c2ccccc2c1=O (stereo not drawn)	3%	7.3µM*	i	?	?	-9%
N=c1sccn1CC(=O)N1N=C(c2ccc(Cl)cc2)CC1c1ccco1 (stereo not drawn)	?	?	i	23µM*	?	33µM*
CC(=O)Nc1ccc(S(=O)(=O)N(Cc2cc3ccc(C)cc3[nH]c2=O)CC2CCCO2)cc1 (stereo not drawn)	13%	i	i	?	-21%	5%
O=C(/C=C/c1cccc([N+](=O)[O-])c1)c1ccc2c(c1)OCCO2	?	?	i	18µM*	?	?
COc1ccc(C2CC(C(F)(F)F)n3nc(C(=O)O)c(Br)c3N2)cc1 (stereo not drawn)	-3%	i	i	-31%	6%	0%
CC(C)c1ccc(Nc2cc(C(=O)NCCCN(C)Cc3ccccc3)c3ccccc3n2)cc1	.	.	.	?	9.2µM*	.
CCn1c(=O)n(CC)c2cc(N3CCCC3)c(NC(=O)c3ccc(F)cc3)cc21	-2%	i	i	18µM*	23µM*	1%
CCCCOc1ccc(C(=O)Nc2cc(-c3cn4cccnc4n3)ccc2OC)cc1	.	.	.	-3%	-19%	.
COc1ccccc1CN1CC[C@@]2(CCCN(C(=O)c3cccc(F)c3)C2)C1	.	.	.	-23%	7%	.
OCc1ccc(-c2nn(Cc3ccccc3)c3ccccc23)o1	-21%	?	i	18µM*!	11µM*!	-24%
Cc1ccc(SCc2nc(-c3ccc(C(=O)Nc4cc(C)ccc4C)cc3)oc2C)cc1	.	.	.	8.2µM*	8.2µM*	.
Cc1ccc(NC(=O)c2cnccn2)cc1S(=O)(=O)N1CCCCCC1	-13%	?	i	23µM*	?	-5%
Cc1cc(OCC(=O)Nc2c(C(C)C)cccc2C(C)C)no1	4%	i	?	8.2µM*	13µM*	16%
O=C(O)CC1(CC(=O)N2CCC(C(=O)O)CC2)CCCC1	1%	i	i	10%	45%	11%
SMILES	HT1080 IDH1KD tx	KB-V1 cytotox	KB-3-1 cytotox	TDP1 cell noCPT	DT40 TDP1 CPT	HT1080-NT tox
O=C(CSCc1nc2ccccc2[nH]1)N1CCN(c2ccc(F)cc2)CC1	?	i	i	18µM*	23µM*	0%
O=C(CCCN1C(=O)/C(=C/c2ccc(F)cc2)SC1=S)NC1CCS(=O)(=O)C1 (stereo not drawn)	-16%	?	i	?	18µM*	-3%
COc1ccc(NC(=O)CN(C)C(=O)c2ccccc2Sc2ncnc3sc(C)c(C)c23)cc1	-7%	i	i	23µM*	?	2%
Cc1ccc(COC(=O)c2[nH]c3c(c2C)C(=O)CC(c2ccc(N(C)C)cc2)C3)cc1 (stereo not drawn)	.	i	i	-31%	-37%	.
CNc1ccc2ncc(-c3ccccc3NC(C)=O)n2n1	15%	i	i	-7%	-14%	22%
COc1ccc(CC(N)c2csc(NC(=O)C(c3ccccc3)c3ccccc3)n2)cc1 (stereo not drawn)	21µM*	21µM*	?	6.5µM*	18µM*	?
COc1cc(/C=C(\C#N)c2ccccn2)ccc1OCc1ccc(Cl)cc1	2%	i	i	23µM*	?	9%
COc1ccc(-c2noc(COc3cc(C)ccc3C)n2)cc1OC	.	i	i	?	?	.
CCCCCCN(CCCCCC)C(=O)Cc1c(-c2ccc(F)cc2)[nH]c2ccccc12	8%	?	i	13µM*	9.4µM*!	8%
N/C(=N\OC(=O)C(c1ccccc1)c1ccccc1)c1ccncc1	-1%	i	i	29µM*	-4%	0%
COc1ccc(OC)c(S(=O)(=O)N2CCN(c3ccccc3)CC2)c1	7%	i	i	5%	11%	10%
Cc1oc(-c2cccc(Cl)c2)nc1CN1CCC(C(=O)N2CCN(c3ccccc3F)CC2)CC1	?	?	i	18µM*	18µM*	?
Cc1cccc(C)c1NC(=O)CC(C)c1ccccc1 (stereo not drawn)	14%	i	i	-17%	-19%	11%
CSC1SCC2C(=O)N(C)C(C(C)C)C(=O)OCC(NC(=O)c3cnc4ccccc4n3)C(=O)NC(C)C(=O)N(C)C1C(=O)N(C)C(C(C)C)C(=O)OCC(NC(=O)c1cnc3ccccc3n1)C(=O)NC(C)C(=O)N2C (stereo not drawn)	0.0012µM*	1.6µM*	i	-83%	-72%	-32%
Cc1nc2ccccn2c1C(=O)NNC(=S)Nc1ccc(Cl)cc1	-25%	?	i	18µM*	?	-6%
CCc1ccc(CN(C)CC(O)COc2cccc3ccccc23)cc1 (stereo not drawn)	?	i	i	?	?	?
Cc1ccc(S(=O)(=O)c2c(Nc3cc(F)ccc3F)sc(C(=O)c3ccc(F)cc3)c2N)cc1	.	?	?	16µM*	21µM*	.
